Compound activity (PubChem)
ROMK primary – modulators of human ROMK potassium channel | P48048 | Tet-inducible ROMK, thallium flux fluorescence; actives lie on both sides | B-score at 10 µM | hit rate 2% among 130,000;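 active = signal ratio slope over the read window, or its plate-corrected B-score, at least 3 SD from the plate mean, either direction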;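 note: B-score of the F/F0 ratio slope over 7 to 12 s after thallium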
Target sequence (P48048 whole entry, looked up): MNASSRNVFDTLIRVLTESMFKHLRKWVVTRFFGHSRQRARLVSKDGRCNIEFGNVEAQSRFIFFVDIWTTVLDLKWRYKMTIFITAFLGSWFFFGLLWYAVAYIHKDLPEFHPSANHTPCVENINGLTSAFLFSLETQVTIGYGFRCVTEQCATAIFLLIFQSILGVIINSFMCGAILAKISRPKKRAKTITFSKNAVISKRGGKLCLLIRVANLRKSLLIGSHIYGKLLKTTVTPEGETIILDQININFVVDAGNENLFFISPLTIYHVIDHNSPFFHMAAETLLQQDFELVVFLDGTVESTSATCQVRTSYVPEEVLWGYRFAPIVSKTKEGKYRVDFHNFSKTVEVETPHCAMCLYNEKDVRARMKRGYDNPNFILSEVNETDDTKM
S1P4 antag – antagonists of human S1P4 receptor | O95977 | S1P4-expressing cells, antagonist mode, reporter read-out | inhibition, % at 4.98 µM | hit rate 0.26% among 220,000 | AID 1510; in the data active = inhibition above about 29%;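 note: 0% = wells stimulated with agonist and 100% = vehicle wells without agonist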
RAM inhibit – yeast RAM network inhibition. hit rate 1.8% among 190,000. AID 868. inhibition, % at 50 µM. S. cerevisiae dse1pr::URA3 reporter, 5-FOA growth OD615, 2 d; analog-sensitive cbk1-as2 kinase mutant strain;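 active = inhibition above a set limit, 3 SD over mean compound inhibition, cut at about 8.4% in these data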;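 note: 0% = DMSO-only wells with no growth and 100% = 10 µM 1-NA-PP1 full growth; inhibition rescues growth on 5-FOA so higher OD means more RAM inhibition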
Cl transport mod – modulates chloride dependent transport by human KCC2; Q9H2X9; KCC2 cells, thallium flux FluoZin-2 fluorescence; B-score of Tl+ flux slope (higher = more flux/activation; lower = inhibition) at 10 µM; hit rate 2.2% among 190,000;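 active = thallium flux slope and its plate-corrected score both differing from the plate sample mean at a set confidence after two filtering rounds, in either direction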;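 note: slope of fluorescence scaled to starting intensity during 10 to 20 s after thallium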
S1P4 ag – agonists of human S1P4 receptor; O95977; S1P4-expressing cell line, agonist reporter assay; activation, % at 4.98 µM; hit rate 0.35% among 220,000; in the data active = activation above about 11%;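 note: 0% = DMSO vehicle and 100% = reference agonist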
S1P3 antagonist – S1P3 (human) receptor antagonism; hit rate 0.27% among 170,000; inhibition, % at 4.98 µM; AID 485; CHO S1P3 NFAT-BLA reporter, FRET fluorescence, antagonist mode; Q99500;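 active = inhibition above the plate cutoff, the mean inhibition of test wells on that plate plus 3 SD, cut at about 28% in these data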;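 note: cells challenged with S1P at its EC80 of 0.8 µM; blue over green emission ratio from cleaved BLA substrate after 4 h stimulation; 0% = S1P-stimulated wells and 100% = unstimulated DMSO-only wells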
ROMK hit retest – confirmation of human ROMK potassium channel modulators; shares compounds with ROMK primary; normalized thallium flux (F/F0 slope) at 10 µM; ROMK thallium flux, fluorescence ratio; active compounds read low; hit rate 54% among 3,000;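 active = Flux at 10 µM at least 3 SD below or above vehicle control mean in one or both replicates; inconclusive = no clear call, values can overlap the other calls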
Numbers without * were called inactive. The list is not random: actives were taken first. Their share in the collection is about 5.1%.

Results for Clc1ccc(C2=C3CCCCn4c(-c5ccccc5)c[n+](c43)C2)cc1 ?
S1P4 antag: -9; RAM inhibit: 1; Cl transport mod: 1.1; S1P4 ag: 0; ROMK hit retest: 0.064*

Results for O=C(NC1CCCCCC1)c1cc(S(=O)(=O)N2CCCCC2)ccc1N1CCOCC1 ?
ROMK primary: -3.2*; S1P4 antag: 0; RAM inhibit: 0; Cl transport mod: -0.055; S1P4 ag: 2; S1P3 antagonist: -18; ROMK hit retest: 0.061*

Results for CC(C)c1[nH]nc2c1C(c1cccs1)C(C#N)=C(N)O2 (stereo not given) ?
ROMK primary: -5.7*; S1P4 antag: 16; RAM inhibit: 3; Cl transport mod: -0.096; S1P4 ag: -1; ROMK hit retest: 0.058*

What do the screens show for `COCCn1c(-c2ccc(Br)cc2)nc2oc3cc(OC)ccc3c(=O)c2c1=O`?
S1P4 antag: 1; Cl transport mod: -1.8; S1P4 ag: -2; S1P3 antagonist: -14

How did CC(C)c1ccc(S(=O)(=O)N2CCCCC2)cc1 do in these assays?
ROMK primary: -0.79; S1P4 antag: -3; RAM inhibit: 5; Cl transport mod: -0.44; S1P4 ag: -1; S1P3 antagonist: -16

What do the screens show for `COc1cccc(-n2c(SCc3cc(=O)oc4cc(O)c(O)cc34)nc3ccccc3c2=O)c1`?
ROMK primary: -1.5; S1P4 antag: 4; RAM inhibit: 3; Cl transport mod: -0.86; S1P4 ag: 0; S1P3 antagonist: 5

What do the screens show for `CC1CCCCN1CCCNC(=O)c1ccc2c(=O)n(CCc3ccccc3)c(=O)[nH]c2c1` (stereo not given)?
ROMK primary: -3*; S1P4 antag: -6; RAM inhibit: -1; Cl transport mod: -0.17; S1P4 ag: 1; ROMK hit retest: inconclusive

How did COc1ccccc1/C=C\C(=O)NCC(=O)N/N=C(\C)Cc1ccccc1 do in these assays?
ROMK primary: -0.77; S1P4 antag: 12; Cl transport mod: -1.1; S1P4 ag: 0; S1P3 antagonist: -5

What do the screens show for `C=CCN1C=CC(=CC=C(C#N)C#N)C=C1`?
ROMK primary: -7.5*; S1P4 antag: -8; Cl transport mod: -5.3; S1P4 ag: -1; S1P3 antagonist: 0; ROMK hit retest: 0.034*

Results for Cc1cc(C)cc(NS(=O)(=O)c2ccc(NC(=S)NC(=O)c3cccs3)cc2)c1 ?
ROMK primary: -0.83; S1P4 antag: -4; RAM inhibit: 5; Cl transport mod: 0.19; S1P4 ag: 1; S1P3 antagonist: -5

What do the screens show for `Cc1cccc(NS(=O)(=O)c2ccc3[nH]c(=O)cc(C(=O)OC(C)C(=O)Nc4ccc([N+](=O)[O-])cc4)c3c2)c1` (stereo not given)?
ROMK primary: -3.1*; S1P4 antag: -4; RAM inhibit: 8; Cl transport mod: -0.84; S1P4 ag: -1; S1P3 antagonist: -2; ROMK hit retest: inconclusive

How did CC(C)(C)OC(=O)NCCCCCc1nnc(SCC(=O)Nc2cccc(Cl)c2)o1 do in these assays?
ROMK primary: -4.9*; S1P4 antag: -9; RAM inhibit: 7; S1P4 ag: 0; S1P3 antagonist: 4; ROMK hit retest: 0.064*

Results for O=C1N=C(N2CCOCC2)S/C1=C/c1cccs1 ?
S1P4 antag: -28; RAM inhibit: 1; Cl transport mod: 0.027; S1P4 ag: 0

Results for Cc1ccccc1NC1=NCC(c2ccc([N+](=O)[O-])cc2)S1 (stereo not given) ?
ROMK primary: -1.2; S1P4 antag: -8; RAM inhibit: 1; Cl transport mod: 0.63; S1P4 ag: 1; S1P3 antagonist: 2

How did O=C(CC(C(=O)O)P(=O)(c1ccccc1)c1ccccc1)c1ccccc1 (stereo not given) do in these assays?
S1P4 antag: -6; RAM inhibit: 2; Cl transport mod: 0.65; S1P4 ag: -2; S1P3 antagonist: -16

How did CCn1cc(C(=O)OCC(=O)c2cc(C)n(-c3ccc(OC(F)F)cc3)c2C)c(=O)c2ccc(C)nc21 do in these assays?
ROMK primary: -3.2*; S1P4 antag: -18; RAM inhibit: 4; Cl transport mod: -2.5; S1P4 ag: 1; S1P3 antagonist: -1; ROMK hit retest: 0.063*

What do the screens show for `COc1ccc(CNC(=O)c2c(C)oc3c2C(=O)c2ccccc2C3=O)cc1`?
ROMK primary: -0.63; S1P4 antag: -7; RAM inhibit: 3; Cl transport mod: -0.33; S1P4 ag: 0; S1P3 antagonist: -28

Results for Cc1ccc(S(=O)(=O)Nc2ncc(C(F)(F)F)cc2Cl)cc1 ?
ROMK primary: 0.35; S1P4 antag: 3; RAM inhibit: -1; Cl transport mod: -0.32; S1P4 ag: 1; S1P3 antagonist: -2

How did Cc1ccc(SCC(=O)N2CCN(c3ccccn3)CC2)cc1 do in these assays?
S1P4 antag: -10; Cl transport mod: 0.36; S1P4 ag: 0; S1P3 antagonist: 0

Results for CC(=O)/C=C(\C)Nc1c(C)n(C)n(-c2ccccc2)c1=O ?
ROMK primary: 1.8*; S1P4 antag: -29; RAM inhibit: -1; Cl transport mod: 0.99; S1P4 ag: 2; S1P3 antagonist: -6; ROMK hit retest: inconclusive

How did O=C1CCCCCN1Sc1ccccc1 do in these assays?
S1P4 antag: 21; RAM inhibit: 0; Cl transport mod: -0.1; S1P4 ag: -2; S1P3 antagonist: -25; ROMK hit retest: 0.043*

Results for O=C(Nc1ccc(N2CCN(c3ncccc3C(F)(F)F)CC2)nc1)c1cccs1 ?
S1P4 antag: -7; Cl transport mod: -1.7; S1P4 ag: 0; S1P3 antagonist: 3; ROMK hit retest: 0.074

What do the screens show for `O=c1c(C=NCCN2CCNCC2)c(-c2ccccc2)[nH]n1-c1ccc([N+](=O)[O-])cc1`?
ROMK primary: -1.8; S1P4 antag: 21; RAM inhibit: 3; Cl transport mod: 1.5; S1P4 ag: 0; S1P3 antagonist: -11

What do the screens show for `COc1ccccc1CCNC(=O)CCSc1nc(-c2ccco2)cc(C(F)(F)F)n1`?
S1P4 antag: 14; RAM inhibit: 6; Cl transport mod: -0.46; S1P4 ag: 0

What do the screens show for `CCC1SC2=NC(C)=C(C(=O)OCCOC)C(/C=C/c3ccccc3OC)N2C1=O` (stereo not given)?
S1P4 antag: -11; RAM inhibit: 4; Cl transport mod: -1.3; S1P4 ag: -1; ROMK hit retest: 0.059*

What do the screens show for `CCSc1nccc(-c2nn(-c3ccc(C)cc3)ccc2=O)n1`?
ROMK primary: 3.1*; S1P4 antag: 1; RAM inhibit: 3; S1P4 ag: -2; ROMK hit retest: 0.088

What do the screens show for `CCN(CC)CCCNC(=O)CSc1nc(-c2ccc(F)cc2)cc(C(F)(F)F)n1`?
S1P4 antag: 2; RAM inhibit: -1; Cl transport mod: -0.32; S1P4 ag: 0; S1P3 antagonist: -4
